Each structure is given as a SMILES string.

Assay [1] deals with Insulin receptor (Homo sapiens) (UniProt P06213). The conditions noted are these: at 10 µM.
The target is the same in assay [2]. As to conditions: at 1 µM.
The target is the same in assay [3]. The conditions noted are these: at 10 µM. This is another data set of the same source.
In assay [4] the target is Interleukin-1 receptor-associated kinase 1 (Homo sapiens) (UniProt P51617). The conditions noted are these: at 1 µM.
The target is the same in assay [5]. As to conditions: at 10 µM.
Assay [6] addresses T1, Interleukin-1 receptor-associated kinase 4 (Homo sapiens) (UniProt Q9NWZ3).
T1 sequence (whole entry): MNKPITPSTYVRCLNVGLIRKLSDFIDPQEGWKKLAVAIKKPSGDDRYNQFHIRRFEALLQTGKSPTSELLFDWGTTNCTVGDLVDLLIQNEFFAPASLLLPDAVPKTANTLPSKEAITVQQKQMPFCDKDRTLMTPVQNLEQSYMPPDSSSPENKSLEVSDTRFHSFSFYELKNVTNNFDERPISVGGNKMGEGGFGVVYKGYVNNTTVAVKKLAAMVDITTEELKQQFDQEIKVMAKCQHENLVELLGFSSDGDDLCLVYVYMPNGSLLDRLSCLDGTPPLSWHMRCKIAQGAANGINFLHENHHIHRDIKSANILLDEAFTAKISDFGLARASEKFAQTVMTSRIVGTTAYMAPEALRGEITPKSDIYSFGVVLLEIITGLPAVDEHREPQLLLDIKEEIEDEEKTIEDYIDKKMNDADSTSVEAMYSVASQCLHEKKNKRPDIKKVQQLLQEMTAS
As to conditions: at 1 µM.

Assay [7] has as its target T1, Interleukin-1 receptor-associated kinase 4 (Homo sapiens). The conditions noted are these: at 10 µM.
In assay [8] the target is Insulin receptor-related protein (Homo sapiens) (UniProt P14616). As to conditions: at 1 µM.
Assay [9] shares this target. As to conditions: at 10 µM.
For assay [10], the target named is T2, Tyrosine-protein kinase ITK/TSK (Homo sapiens) (UniProt Q08881).
T2 sequence (whole entry): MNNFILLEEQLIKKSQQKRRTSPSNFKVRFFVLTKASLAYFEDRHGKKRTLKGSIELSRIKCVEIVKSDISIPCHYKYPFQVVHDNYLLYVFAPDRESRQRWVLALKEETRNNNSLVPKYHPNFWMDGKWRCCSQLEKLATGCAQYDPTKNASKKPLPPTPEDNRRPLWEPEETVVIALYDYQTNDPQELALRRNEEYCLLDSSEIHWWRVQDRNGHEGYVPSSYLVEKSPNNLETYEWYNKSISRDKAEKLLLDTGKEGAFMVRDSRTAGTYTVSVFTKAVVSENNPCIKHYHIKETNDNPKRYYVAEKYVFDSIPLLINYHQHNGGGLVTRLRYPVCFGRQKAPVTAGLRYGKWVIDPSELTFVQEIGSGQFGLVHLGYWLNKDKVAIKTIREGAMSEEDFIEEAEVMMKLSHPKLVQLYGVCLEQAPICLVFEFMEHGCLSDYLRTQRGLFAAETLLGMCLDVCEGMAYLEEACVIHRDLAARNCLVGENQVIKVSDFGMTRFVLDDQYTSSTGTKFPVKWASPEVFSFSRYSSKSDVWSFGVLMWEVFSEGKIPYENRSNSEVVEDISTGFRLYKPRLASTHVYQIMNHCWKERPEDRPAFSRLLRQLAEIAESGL
As to conditions: at 1 µM.

In assay [11] the target is T2, Tyrosine-protein kinase ITK/TSK (Homo sapiens). As to conditions: at 10 µM.
Assay [12] concerns the target Tyrosine-protein kinase JAK2 (Homo sapiens) (UniProt O60674). As to conditions: at 1 µM.
Assay [13] has the same target. As to conditions: at 10 µM.
The target in assay [14] is T3, Tyrosine-protein kinase JAK3 (Homo sapiens) (UniProt P52333).
T3 sequence (whole entry): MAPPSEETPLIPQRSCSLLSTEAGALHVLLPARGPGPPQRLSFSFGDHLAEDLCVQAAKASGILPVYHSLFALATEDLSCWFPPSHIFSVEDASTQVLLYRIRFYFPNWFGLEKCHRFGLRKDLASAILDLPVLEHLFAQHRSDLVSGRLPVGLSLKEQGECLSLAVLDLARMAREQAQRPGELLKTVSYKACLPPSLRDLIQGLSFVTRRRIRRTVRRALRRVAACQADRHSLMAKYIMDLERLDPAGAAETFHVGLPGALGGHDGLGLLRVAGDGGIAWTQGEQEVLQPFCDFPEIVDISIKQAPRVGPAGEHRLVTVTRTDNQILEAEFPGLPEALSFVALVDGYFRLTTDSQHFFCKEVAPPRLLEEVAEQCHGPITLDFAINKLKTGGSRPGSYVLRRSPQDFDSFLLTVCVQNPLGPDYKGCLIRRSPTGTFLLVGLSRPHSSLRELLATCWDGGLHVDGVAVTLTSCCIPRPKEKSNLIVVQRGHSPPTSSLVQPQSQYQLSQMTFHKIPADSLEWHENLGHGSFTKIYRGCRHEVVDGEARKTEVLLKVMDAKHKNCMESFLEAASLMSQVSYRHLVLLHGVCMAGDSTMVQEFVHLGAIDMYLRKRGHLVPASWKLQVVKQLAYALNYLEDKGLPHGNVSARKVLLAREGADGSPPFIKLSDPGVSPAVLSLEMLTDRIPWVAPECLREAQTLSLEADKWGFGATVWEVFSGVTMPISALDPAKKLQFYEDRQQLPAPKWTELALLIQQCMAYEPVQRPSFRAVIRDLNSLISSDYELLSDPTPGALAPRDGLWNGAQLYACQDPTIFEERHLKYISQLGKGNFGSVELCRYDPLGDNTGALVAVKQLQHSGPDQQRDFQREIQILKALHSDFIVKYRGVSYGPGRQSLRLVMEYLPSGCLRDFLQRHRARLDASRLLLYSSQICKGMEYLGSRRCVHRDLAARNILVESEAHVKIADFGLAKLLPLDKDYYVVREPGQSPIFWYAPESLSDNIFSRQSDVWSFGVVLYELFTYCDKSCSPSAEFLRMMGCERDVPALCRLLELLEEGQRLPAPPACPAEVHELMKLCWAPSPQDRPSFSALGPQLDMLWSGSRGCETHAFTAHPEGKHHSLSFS
As to conditions: at 1 µM.

Assay [15] concerns the target T3, Tyrosine-protein kinase JAK3 (Homo sapiens). The conditions noted are these: at 10 µM.
The target of assay [16] is Mitogen-activated protein kinase 8 (Homo sapiens) (UniProt P45983). As to conditions: at 1 µM.
Assay [17] shares this target. The conditions noted are these: at 10 µM.
Assay [18] deals with Mitogen-activated protein kinase 9 (Homo sapiens) (UniProt P45984). The conditions noted are these: at 1 µM.
Assay [19] has the same target. As to conditions: at 10 µM.
In assay [20] the target is Mitogen-activated protein kinase 10 (Homo sapiens) (UniProt P53779). The conditions noted are these: at 1 µM.
Sequence of Mitogen-activated protein kinase 10 (Homo sapiens) (P53779 whole entry): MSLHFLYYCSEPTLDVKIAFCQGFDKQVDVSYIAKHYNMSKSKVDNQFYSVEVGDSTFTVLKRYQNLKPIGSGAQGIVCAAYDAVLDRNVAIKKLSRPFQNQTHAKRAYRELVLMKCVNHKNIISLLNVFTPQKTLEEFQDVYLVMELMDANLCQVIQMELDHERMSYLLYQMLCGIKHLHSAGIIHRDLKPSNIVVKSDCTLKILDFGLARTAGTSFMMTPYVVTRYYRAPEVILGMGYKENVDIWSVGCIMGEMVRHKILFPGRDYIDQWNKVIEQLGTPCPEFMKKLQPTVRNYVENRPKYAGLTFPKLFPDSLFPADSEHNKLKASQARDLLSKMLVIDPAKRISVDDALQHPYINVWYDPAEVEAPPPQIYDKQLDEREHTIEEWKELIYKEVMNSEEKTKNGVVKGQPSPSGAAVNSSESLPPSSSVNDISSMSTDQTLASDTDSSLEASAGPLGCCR

Sequence of Mitogen-activated protein kinase 8 (Homo sapiens) (P45983 whole entry): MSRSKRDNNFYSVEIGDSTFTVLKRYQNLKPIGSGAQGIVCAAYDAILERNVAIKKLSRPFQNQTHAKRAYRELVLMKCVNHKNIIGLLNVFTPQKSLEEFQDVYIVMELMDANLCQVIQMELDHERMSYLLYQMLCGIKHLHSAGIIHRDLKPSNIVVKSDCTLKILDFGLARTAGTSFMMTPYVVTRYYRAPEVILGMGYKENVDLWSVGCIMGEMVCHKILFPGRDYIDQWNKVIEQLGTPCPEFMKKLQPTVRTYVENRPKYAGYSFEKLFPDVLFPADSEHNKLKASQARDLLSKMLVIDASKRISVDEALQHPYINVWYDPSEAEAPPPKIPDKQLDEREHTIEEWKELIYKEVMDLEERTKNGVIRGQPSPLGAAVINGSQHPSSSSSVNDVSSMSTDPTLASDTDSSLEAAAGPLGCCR
Sequence of Insulin receptor-related protein (Homo sapiens) (P14616 27-742 limits assumed): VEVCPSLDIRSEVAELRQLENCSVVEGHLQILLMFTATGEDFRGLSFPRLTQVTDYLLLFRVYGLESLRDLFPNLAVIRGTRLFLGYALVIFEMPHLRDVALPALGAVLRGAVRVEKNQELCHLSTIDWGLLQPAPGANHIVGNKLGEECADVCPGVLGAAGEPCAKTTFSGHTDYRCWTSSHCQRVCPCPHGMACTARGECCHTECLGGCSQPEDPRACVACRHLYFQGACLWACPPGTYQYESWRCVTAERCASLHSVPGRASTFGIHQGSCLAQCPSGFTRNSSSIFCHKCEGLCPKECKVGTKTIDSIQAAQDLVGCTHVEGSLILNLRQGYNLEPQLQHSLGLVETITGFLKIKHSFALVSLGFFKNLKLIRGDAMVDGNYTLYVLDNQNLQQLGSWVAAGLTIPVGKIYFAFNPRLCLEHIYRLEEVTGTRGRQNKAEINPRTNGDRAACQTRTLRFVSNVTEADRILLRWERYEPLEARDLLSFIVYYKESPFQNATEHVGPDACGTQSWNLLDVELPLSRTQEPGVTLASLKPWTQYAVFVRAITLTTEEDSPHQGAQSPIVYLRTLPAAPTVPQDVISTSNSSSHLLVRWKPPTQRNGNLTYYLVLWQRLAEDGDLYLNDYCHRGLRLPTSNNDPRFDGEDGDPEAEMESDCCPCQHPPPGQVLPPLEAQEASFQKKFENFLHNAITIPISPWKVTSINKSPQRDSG
Sequence of Insulin receptor-related protein (Homo sapiens) (P14616 747-1297 limits assumed): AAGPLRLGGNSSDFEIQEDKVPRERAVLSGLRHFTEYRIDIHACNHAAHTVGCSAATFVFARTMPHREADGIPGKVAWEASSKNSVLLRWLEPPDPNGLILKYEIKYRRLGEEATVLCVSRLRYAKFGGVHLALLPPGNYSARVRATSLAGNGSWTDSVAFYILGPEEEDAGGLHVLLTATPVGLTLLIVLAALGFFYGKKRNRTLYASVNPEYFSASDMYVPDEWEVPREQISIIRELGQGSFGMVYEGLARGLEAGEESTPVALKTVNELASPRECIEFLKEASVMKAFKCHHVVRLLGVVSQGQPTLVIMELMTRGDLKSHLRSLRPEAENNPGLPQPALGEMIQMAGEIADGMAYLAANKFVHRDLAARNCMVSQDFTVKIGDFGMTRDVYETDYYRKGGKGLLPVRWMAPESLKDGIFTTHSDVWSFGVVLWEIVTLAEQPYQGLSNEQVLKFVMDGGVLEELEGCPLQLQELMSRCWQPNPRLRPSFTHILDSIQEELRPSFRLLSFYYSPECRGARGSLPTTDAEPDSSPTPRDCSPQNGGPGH
Sequence of Mitogen-activated protein kinase 9 (Homo sapiens) (P45984 whole entry, looked up): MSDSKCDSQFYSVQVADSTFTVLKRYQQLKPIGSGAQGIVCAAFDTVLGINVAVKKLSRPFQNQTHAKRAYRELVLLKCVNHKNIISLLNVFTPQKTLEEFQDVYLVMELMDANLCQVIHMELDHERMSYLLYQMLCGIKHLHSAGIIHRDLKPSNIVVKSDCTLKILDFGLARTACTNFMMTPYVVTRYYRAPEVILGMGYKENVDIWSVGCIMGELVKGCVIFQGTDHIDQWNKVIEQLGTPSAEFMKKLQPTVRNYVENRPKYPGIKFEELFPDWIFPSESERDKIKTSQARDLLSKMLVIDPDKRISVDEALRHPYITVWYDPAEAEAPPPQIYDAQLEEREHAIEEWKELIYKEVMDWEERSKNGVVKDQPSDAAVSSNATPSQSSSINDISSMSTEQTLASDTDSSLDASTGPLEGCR
Sequence of Insulin receptor (Homo sapiens) (P06213 28-758 limits assumed): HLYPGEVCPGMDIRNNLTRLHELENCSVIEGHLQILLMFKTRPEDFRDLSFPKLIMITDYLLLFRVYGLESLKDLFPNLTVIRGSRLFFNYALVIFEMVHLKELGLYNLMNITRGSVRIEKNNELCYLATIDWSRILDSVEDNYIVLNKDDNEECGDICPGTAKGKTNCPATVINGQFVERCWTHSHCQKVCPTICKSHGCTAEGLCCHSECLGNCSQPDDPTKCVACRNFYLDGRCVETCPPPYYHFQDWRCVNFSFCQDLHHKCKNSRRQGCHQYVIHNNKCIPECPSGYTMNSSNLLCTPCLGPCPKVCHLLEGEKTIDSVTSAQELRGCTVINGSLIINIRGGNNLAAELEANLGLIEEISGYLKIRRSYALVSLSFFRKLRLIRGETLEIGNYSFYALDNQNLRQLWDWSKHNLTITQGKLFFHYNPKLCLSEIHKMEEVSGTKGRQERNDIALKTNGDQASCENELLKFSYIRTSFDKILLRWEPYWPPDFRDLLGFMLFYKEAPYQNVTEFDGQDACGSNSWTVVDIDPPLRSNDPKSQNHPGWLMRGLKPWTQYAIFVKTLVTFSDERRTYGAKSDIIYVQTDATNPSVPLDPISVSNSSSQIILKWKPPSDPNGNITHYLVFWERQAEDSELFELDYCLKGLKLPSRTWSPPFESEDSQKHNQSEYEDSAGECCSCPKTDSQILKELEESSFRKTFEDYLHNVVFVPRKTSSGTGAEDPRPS
Sequence of Insulin receptor (Homo sapiens) (P06213 763-1382 limits assumed): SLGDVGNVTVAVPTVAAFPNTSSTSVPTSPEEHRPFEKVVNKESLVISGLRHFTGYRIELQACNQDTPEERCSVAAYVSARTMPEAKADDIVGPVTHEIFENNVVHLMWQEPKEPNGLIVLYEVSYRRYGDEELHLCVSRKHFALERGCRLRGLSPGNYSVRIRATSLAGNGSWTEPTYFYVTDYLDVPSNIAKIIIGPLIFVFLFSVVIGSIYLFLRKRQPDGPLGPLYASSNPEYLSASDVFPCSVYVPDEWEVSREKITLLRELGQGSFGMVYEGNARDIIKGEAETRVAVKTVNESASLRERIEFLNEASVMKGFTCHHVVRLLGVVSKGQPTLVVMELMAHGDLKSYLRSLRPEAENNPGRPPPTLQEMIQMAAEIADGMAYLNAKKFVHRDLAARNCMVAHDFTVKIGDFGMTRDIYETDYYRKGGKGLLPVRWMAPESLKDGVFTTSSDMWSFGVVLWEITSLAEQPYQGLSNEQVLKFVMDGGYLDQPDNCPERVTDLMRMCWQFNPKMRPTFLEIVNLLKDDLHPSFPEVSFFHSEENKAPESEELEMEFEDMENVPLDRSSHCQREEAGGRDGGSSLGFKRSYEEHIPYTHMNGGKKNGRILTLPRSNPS
Sequence of Interleukin-1 receptor-associated kinase 1 (Homo sapiens) (P51617 whole entry, looked up): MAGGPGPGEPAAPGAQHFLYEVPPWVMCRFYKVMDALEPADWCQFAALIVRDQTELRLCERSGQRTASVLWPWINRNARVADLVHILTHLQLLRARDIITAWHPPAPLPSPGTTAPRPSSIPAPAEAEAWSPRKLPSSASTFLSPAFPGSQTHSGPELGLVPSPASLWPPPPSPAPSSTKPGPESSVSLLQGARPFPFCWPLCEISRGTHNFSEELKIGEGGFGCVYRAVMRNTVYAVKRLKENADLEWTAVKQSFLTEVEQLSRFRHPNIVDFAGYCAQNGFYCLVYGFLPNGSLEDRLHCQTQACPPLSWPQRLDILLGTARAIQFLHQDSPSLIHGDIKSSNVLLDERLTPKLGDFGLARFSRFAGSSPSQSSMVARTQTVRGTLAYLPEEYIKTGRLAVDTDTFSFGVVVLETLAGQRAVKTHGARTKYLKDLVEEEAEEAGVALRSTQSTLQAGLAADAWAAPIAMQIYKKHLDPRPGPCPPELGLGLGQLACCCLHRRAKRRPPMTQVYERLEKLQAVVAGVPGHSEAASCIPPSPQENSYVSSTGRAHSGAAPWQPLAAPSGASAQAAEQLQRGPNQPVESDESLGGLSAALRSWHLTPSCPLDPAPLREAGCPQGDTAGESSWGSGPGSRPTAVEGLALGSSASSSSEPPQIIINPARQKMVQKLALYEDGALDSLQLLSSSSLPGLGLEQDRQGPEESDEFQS

With `Cc1nc(-c2ccccc2)c(-c2ccncc2)o1`, the residual activity turned out to be 106% in assay [1]; 109% in [2]; 93% in [3]; 110% in assay [4]; 107% in assay [5]; 104% in assay [6]. For the same compound, the residual activity in assay [7] turned out to be 88%; in assay [8], 118%; in assay [9] it was 123%; in assay [10], 113%; in assay [11] it was 101%; in assay [12] it was 113%. Further, the residual activity in assay [13] was 115%; in [14] it was 97%; in [15], 114%; in [16], 107%; in [17] it was 94%; in assay [18], 88%. For the same compound, the residual activity was 57% in [19] and 63% in [20].
As for `Cc1nc2cc3nc(-c4cccs4)cnc3cc2n1C`, the residual activity in [1] was 101%; in assay [2], 106%; in assay [3], 95%; in assay [4] it was 110%; in assay [5], 90%; in assay [6], 111%. For the same compound, the residual activity in assay [7] amounted to 70%; in assay [8], 130%; in assay [9], 100%; in assay [10], 108%; in assay [11], 71%; in assay [12], 113%. In addition, the residual activity in assay [13] came out at 106%; in assay [14], 105%; in assay [15] it was 106%; in assay [16], 114%; in assay [17] it was 100%; in assay [18] it was 106%. Also, the residual activity stood at 106% in assay [19] and 119% in assay [20].
In the case of `O=Nc1c(-c2c(O)[nH]c3ccccc23)[nH]c2ccccc12`, the residual activity in assay [1] is 10%; in assay [2], 35%; in assay [3], 19%; in [4], 60%; in [5] it was 11%; in assay [6], 41%. The residual activity was found to be 6% in assay [7]; 2% in assay [8]; 1% in assay [9]; 19% in assay [10]; 1% in assay [11]; 92% in assay [12]. Also, the residual activity was 11% in assay [13]; 21% in [14]; 2% in [15]; 63% in assay [16]; 70% in assay [17]; 55% in assay [18]. For the same compound, the residual activity in assay [19] worked out at 17%; in assay [20], 7%.
In the case of `CC(C)n1cnc2c(NCc3ccccc3)nc(NCCCO)nc21`, the residual activity is 70% in assay [1]; 99% in assay [2]; 75% in assay [3]; 105% in assay [4]; 106% in [5]; 93% in assay [6]. For the same compound, the residual activity in assay [7] worked out at 76%; in assay [8], 106%; in [9] it was 84%; in [10], 105%; in [11] it was 96%; in assay [12], 101%. The residual activity is 103% in [13]; 111% in assay [14]; 108% in assay [15]; 104% in [16]; 95% in assay [17]; 98% in assay [18]. For the same compound, the residual activity in assay [19] was determined as 99%; in assay [20] it was 57%.
Consider `Nc1n[nH]c2nnc(-c3c(-c4ccccc4)nn4ccccc34)cc12`, for which the residual activity is 25% in assay [1]; 89% in assay [2]; 44% in assay [3]; 95% in [4]; 104% in assay [5]; 66% in [6]. Also, the residual activity in assay [7] is 64%; in assay [8] it was 88%; in [9] it was 23%; in assay [10] it was 96%; in assay [11] it was 88%; in assay [12], 95%. Moreover, the residual activity in assay [13] came to 99%; in assay [14] it was 103%; in [15] it was 92%; in assay [16], 99%; in [17], 71%; in assay [18], 55%. For the same compound, the residual activity was 9% in assay [19] and 19% in [20].
As to `CCN(CC)CCCCN1c2ccccc2Oc2ccc(Cl)cc21`, the residual activity stood at 112% in assay [1]; 102% in [2]; 104% in assay [3]; 111% in assay [4]; 105% in [5]; 118% in assay [6]. Moreover, the residual activity in assay [7] stood at 107%; in assay [8], 121%; in [9] it was 102%; in assay [10] it was 108%; in assay [11], 102%; in assay [12], 107%. The residual activity in [13] came out at 138%; in assay [14], 110%; in assay [15], 142%; in assay [16], 113%; in assay [17] it was 91%; in assay [18], 106%. Further, the residual activity in assay [19] was 104%; in assay [20] it was 111%.
Turning to `O=C1NC(=O)/C(=C\c2ccc3nccnc3c2)S1`, the residual activity came out at 94% in assay [1]; 103% in assay [2]; 97% in assay [3]; 76% in assay [4]; 35% in [5]; 104% in assay [6]. For the same compound, the residual activity turned out to be 91% in [7]; 127% in [8]; 58% in assay [9]; 97% in [10]; 91% in [11]; 108% in [12]. Moreover, the residual activity in assay [13] turned out to be 94%; in assay [14], 86%; in assay [15], 67%; in assay [16], 104%; in assay [17], 87%; in assay [18] it was 108%. In addition, the residual activity is 96% in assay [19] and 89% in [20].

The values above are taken from ChEMBL document CHEMBL2218924, “A broad activity screen in support of a chemogenomic map for kinase signalling research and drug discovery” (Biochem J, 2013).
